According to PubChem BioAssay AID651640 (Broad Institute, 2012):
Out of some 350,000 compounds screened, about 6,000 (1.7%) were called active. Another 5% or so got no clear call; they are omitted. The sample holds actives, similar compounds and a random draw of the others, so the mix is not that of the screen. Cut-off read from the data, not from the text of the source: active = CPE inhibition above about 20% (passing the limit was not always enough); inconclusive = no clear call, values can overlap the other calls; tested in BHK-21 cells.

test: inhibitors of DENV2 cytopathic effect, primary screen, cell-based, plate reader, single concentration (AID 651640); conditions: DENV2-infected cells, cytopathic effect rescue, at 9.99 µM, stronger effect = higher value;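 note: 0% = median of neutral control wells and 100% = median of positive control wells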

SMILES | CPE inhibition
c1cc2c(cc1C1OCC3C(c4ccc5c(c4)OCO5)OCC13)OCO2 (stereo not given) | 62% (active)
Clc1ccc([C@@H]2CC3CCC2N3)cn1 (stereo not given in full) | 2.65% (inactive)
Cc1ccnc(-n2c(C)cc(/C=C3\C(=O)NC(=S)N(C)C3=O)c2C)c1 | 47.7% (active)
O=C1/C(=C\c2ccc3c(c2)OCO3)N2CCC1CC2 | -2.2% (inactive)
COc1cccc(-c2ccc3n(c2=O)C[C@H]2[C@H](CO)[C@@H](C(=O)O)[C@@H]3N2C(=O)c2cnccn2)c1 | 0.125% (inactive)
COc1cccc(-c2ccc([C@H]3[C@H]4CN(C(=O)Cc5ccncc5)CCCCN4[C@H]3CO)cc2)c1 | 9.07% (inactive)
COc1ccccc1NC(=O)N1C[C@@H]2C[C@@H](C1)c1cccc(=O)n1C2 | 7.15% (inactive)
COc1ccc(C#Cc2ccc([C@H]3[C@H](CO)N4CCCCN(C(=O)Cc5ccccc5)C[C@@H]34)cc2)cc1 | -26.2% (inactive)
C[C@]12CCCCC1=CC(=O)C1C2CC[C@@]2(C)C1C[C@@H](F)[C@@H]2O (stereo not given in full) | -4.28% (inactive)
COc1ccc(-c2ccc([C@H]3[C@H](CO)N4CCCCN(C(=O)Cc5ccncc5)C[C@@H]34)cc2)cc1 | 40.9% (active)
CS(=O)(=O)N1CCC2CCNC2C1 (stereo not given) | -6.24% (inactive)
Cc1ccc(-n2c(C)cc(/C=C3\C(=O)NC(=O)N(C)C3=O)c2C)cc1C | -7.68% (inactive)
COc1cc(OC)cc(C(=O)NCCN2CCC3(CC2)C(=O)NCN3c2ccccc2)c1 | 5.39% (inactive)
CCOC(=O)[C@]12Cc3cc(OC)ccc3[C@H]1N(C(C)C)C(=O)c1ccccc12 | 28.6% (active)
COC(=O)C1=C(c2ccc(F)cc2OCc2ccccc2)C[C@@H]2CC[C@H]1N2C(=O)NCc1ccc(Cl)cc1 | 91% (active)
COc1ccc2c(c1)NP(=S)(c1ccccc1)N2 (stereo not given) | 1.27% (inactive)
O=C(Cc1ccncc1)N1CCCCN2[C@@H](CO)[C@H](c3ccc(-c4ccncc4)cc3)[C@@H]2C1 | 8.4% (inactive)
CCOC(=O)[C@]12Cc3ccccc3[C@H]1N(C1CCCCC1)C(=O)c1cc(OC)ccc12 | 12.6% (inactive)

SMILES | CPE inhibition
Cc1cc(/C=C2/C(=O)NC(=O)N(Cc3ccco3)C2=O)c(C)n1-c1ccc(C(=O)O)cc1 | -3.34% (inactive)
C/C=C/c1ccc(C2[C@@H]3CN(Cc4cncnc4)C[C@H]2N3)cc1 (stereo not given in full) | 3.65% (inactive)
c1cc2c(cc1[C@H]1OC[C@H]3[C@@H]1CO[C@@H]3c1ccc3c(c1)OCO3)OCO2 | -8.32% (inactive)
COc1ccc(C2C=C(C)Oc3c2c(=O)oc2ccccc32)cc1OC (stereo not given) | -10.4% (inactive)
O=C(O)[C@H]1[C@H](CO)[C@H]2Cn3c(ccc(-c4ccccc4)c3=O)[C@@H]1N2S(=O)(=O)c1ccccc1F | 0.732% (inactive)
O=C(CCC(=O)N1C[C@H]2C[C@@H](C1)c1cccc(=O)n1C2)NCc1ccccc1C(F)(F)F | 25.4% (active)
O=C(NC(=S)N1C[C@H]2C[C@H](C1)c1cccc(=O)n1C2)c1ccc(F)cc1 | -11.6% (inactive)
CC(=O)NCC1=C(c2ccc3ccccc3c2)C[C@@H]2CC[C@H]1N2Cc1ccco1 | -2.04% (inactive)
CC(C)CN1Cc2cc(N3CCCCC3)ccc2-n2nncc2C1 | -1.07% (inactive)
COC(=O)C1=C(c2ccc(F)cc2OCc2ccccc2)C[C@@H]2CC[C@H]1N2C(=O)NCc1ccc2[nH]ccc2c1 | 5.56% (inactive)
C/C=C/c1ccc(C2[C@@H]3CN(S(C)(=O)=O)C[C@H]2N3)cc1 (stereo not given in full) | 62.5% (active)
O=C(NC1CCCCC1)N1Cc2cc(N3CCCCC3)ccc2-n2nncc2C1 | 18.7% (inactive)
O=S(=O)(c1ccccc1)N1CCC2CCNC2C1 (stereo not given) | -0.751% (inactive)
C[C@]12CCC3C(CC[C@H]4[C@H](O)[C@H](O)CC[C@]34C)C1CCC2=O (stereo not given in full) | -1.57% (inactive)
O=C(NCC1=C(c2ccc3ccccc3c2)C[C@@H]2CC[C@H]1N2Cc1ccco1)c1cccs1 | 0.357% (inactive)
O=C(c1ccccc1)C(O)(CN1CCCCC1)c1ccccc1 (stereo not given) | 9.29% (inactive)
COC(=O)C1=C(c2ccc(F)cc2OCc2ccccc2)C[C@@H]2CC[C@H]1N2C(=O)NCc1ccc(C(C)(C)C)cc1 | -10.5% (inactive)
